Potency and outcome data for 31 molecules are collected here from PubChem BioAssay (NCATS).

Records with an inconclusive call do not appear. The source made the active and inactive calls. Unless noted, calls follow the shape of the dose curve; as a rule, active = well fitted curve in the direction sought with a large enough effect; inconclusive = small, poorly fitted or top-dose-only effect, or another doubt; inactive = no such curve, though single readings can be large; an effect the other way counts as inactive or inconclusive.

Experiment [1] in a line: Natriuretic polypeptide receptor (hNpr1) antagonism - Pilot counterscreen GloSensor control cell line (AID 1347045; calls by dose curve; also: potency is read from the fitted curve at half-maximal effect). An outline of the steps: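 HEK293 cGMP-sensor cells; 2% GloSensor reagent 2 h RT; LOPAC compounds in 1:5 titrations 30-50 min; 50 uM SNP 20 min; luminescence pre-read and post-read.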
Experiment [2] in a line: NS1 protein of Zika virus - qHTS assay to identify small molecule inhibitors in human HEK 293 cells (AID 1347053). Also: series mostly up to about 46 µM; nearly all actives have a fitted effect of over 55% in size. The method in brief: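 In this cell-based screen, HEK 293 cultures received compound for one hour before Zika MR766 at MOI = 0.5. NS1 was quantified 24 hours later by TR-FRET, normalized to virus-free wells and infected wells.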
In experiment [3] the target is T1, Tyrosine-protein phosphatase non-receptor type substrate 1 (Homo sapiens) + Leukocyte surface antigen CD47 (Homo sapiens) (UniProt P78324+Q08722). Put plainly: CD47-SIRPalpha protein protein interaction - LANCE assay qHTS validation (AID 1347057; active = well fitted curve in the direction sought with a large enough effect in the signal ratio, with a control signal flat, not every such curve was filed as active; the % refers to the signal ratio; also: series mostly up to about 38 µM). The method in brief: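 Inhibition of soluble CD47/SIRPalpha ectodomain association by titrated compounds, measured as 665/615 nm time-resolved FRET ratio after sequential 30 min room-temperature incubations.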
T1 sequence (P78324 whole entry, looked up, the tested form may be a part): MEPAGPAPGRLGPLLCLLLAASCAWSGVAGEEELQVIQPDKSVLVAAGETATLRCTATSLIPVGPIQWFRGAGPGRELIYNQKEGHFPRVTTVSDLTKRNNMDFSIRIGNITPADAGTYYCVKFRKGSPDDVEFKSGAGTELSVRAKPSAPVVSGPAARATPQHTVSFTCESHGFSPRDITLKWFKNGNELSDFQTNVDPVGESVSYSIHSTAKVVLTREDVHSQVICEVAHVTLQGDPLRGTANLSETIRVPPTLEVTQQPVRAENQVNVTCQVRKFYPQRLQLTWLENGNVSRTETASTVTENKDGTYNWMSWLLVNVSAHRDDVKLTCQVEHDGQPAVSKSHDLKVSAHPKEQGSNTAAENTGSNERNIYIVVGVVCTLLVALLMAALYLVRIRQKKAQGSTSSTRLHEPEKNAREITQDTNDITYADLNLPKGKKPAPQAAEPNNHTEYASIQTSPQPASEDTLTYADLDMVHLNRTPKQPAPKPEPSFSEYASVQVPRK
T1 sequence (Q08722 whole entry, looked up, the tested form may be a part): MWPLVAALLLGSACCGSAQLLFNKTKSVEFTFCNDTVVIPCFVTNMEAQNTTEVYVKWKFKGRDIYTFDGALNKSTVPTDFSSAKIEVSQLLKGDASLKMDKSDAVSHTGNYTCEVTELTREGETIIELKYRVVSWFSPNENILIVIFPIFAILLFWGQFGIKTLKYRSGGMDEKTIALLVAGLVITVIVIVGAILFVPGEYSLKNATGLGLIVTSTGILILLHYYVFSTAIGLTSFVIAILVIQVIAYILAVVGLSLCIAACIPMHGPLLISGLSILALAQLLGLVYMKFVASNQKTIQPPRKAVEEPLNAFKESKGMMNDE

In experiment [4] the target is Parathyroid hormone/parathyroid hormone-related peptide receptor (Homo sapiens) (UniProt Q03431). Put plainly: qHTS for PTHR1 Agonists: Optimization Screen against the NCGC LOPAC library (AID 1347079).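 Also: GloSensor cAMP luminescence in HEK-293 GP2 cells expressing human PTHR1 with IBMX.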 An outline of the steps: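 Signal increase flags agonism. GP2 cells, derived from HEK-293, express human PTHR1 and a GloSensor cAMP construct.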
Sequence of Parathyroid hormone/parathyroid hormone-related peptide receptor (Homo sapiens) (Q03431 whole entry, looked up): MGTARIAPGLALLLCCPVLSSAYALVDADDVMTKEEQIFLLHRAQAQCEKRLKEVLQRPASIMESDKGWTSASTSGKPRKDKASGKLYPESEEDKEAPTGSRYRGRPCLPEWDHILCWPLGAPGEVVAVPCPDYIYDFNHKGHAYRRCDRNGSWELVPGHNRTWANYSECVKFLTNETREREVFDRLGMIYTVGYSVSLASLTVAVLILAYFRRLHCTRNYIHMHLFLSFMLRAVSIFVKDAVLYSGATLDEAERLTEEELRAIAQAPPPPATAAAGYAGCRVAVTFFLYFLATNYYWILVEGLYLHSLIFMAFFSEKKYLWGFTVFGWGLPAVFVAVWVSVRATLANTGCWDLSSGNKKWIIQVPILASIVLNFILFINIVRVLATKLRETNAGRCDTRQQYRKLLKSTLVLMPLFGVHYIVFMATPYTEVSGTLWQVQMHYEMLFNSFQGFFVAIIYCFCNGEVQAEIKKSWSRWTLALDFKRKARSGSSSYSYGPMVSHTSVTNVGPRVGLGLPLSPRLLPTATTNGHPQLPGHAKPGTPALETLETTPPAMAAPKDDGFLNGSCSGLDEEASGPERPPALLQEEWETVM
The target in experiment [5] is T1, Tyrosine-protein phosphatase non-receptor type substrate 1 (Homo sapiens) + Leukocyte surface antigen CD47 (Homo sapiens). Put plainly: CD47-SIRPalpha protein protein interaction - Alpha assay qHTS validation (AID 1347059).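 Also: bead proximity luminescence from CD47 binding SIRPalpha after compound preincubation with SIRPalpha.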 An outline of the steps:
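SIRPalpha-biotin 25 nM + cpd, 30 min RT, dark; add CD47-His 12.5 nM, 30 min; add Ni-NTA/SAV beads 10 ug/mL, 30 min; AlphaScreen. Buffer PBS pH 7.4 + 0.05% IGEPAL CA-630. Non-biotinylated SIRPalpha as control inhibitor.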

Experiment [6] deals with Atrial natriuretic peptide receptor 1 (Homo sapiens) (UniProt P16066). Put plainly: Natriuretic polypeptide receptor (hNpr1) antagonism - Pilot screen (AID 1347049; calls by dose curve;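 also: agonist-evoked cGMP luminescence read 20 min after hNppA addition; series mostly up to about 58 µM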). An outline of the steps: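 cGMP-sensor HEK293/hNpr1 cells, 1500/well, plated overnight at 37C. 2% GloSensor reagent, 2 h RT. Compound (23 nL pin transfer) 30 min RT, baseline luminescence pre-read. 0.1 nM hNppA, 20 min RT, post-read.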
Sequence of Atrial natriuretic peptide receptor 1 (Homo sapiens) (P16066 whole entry, looked up): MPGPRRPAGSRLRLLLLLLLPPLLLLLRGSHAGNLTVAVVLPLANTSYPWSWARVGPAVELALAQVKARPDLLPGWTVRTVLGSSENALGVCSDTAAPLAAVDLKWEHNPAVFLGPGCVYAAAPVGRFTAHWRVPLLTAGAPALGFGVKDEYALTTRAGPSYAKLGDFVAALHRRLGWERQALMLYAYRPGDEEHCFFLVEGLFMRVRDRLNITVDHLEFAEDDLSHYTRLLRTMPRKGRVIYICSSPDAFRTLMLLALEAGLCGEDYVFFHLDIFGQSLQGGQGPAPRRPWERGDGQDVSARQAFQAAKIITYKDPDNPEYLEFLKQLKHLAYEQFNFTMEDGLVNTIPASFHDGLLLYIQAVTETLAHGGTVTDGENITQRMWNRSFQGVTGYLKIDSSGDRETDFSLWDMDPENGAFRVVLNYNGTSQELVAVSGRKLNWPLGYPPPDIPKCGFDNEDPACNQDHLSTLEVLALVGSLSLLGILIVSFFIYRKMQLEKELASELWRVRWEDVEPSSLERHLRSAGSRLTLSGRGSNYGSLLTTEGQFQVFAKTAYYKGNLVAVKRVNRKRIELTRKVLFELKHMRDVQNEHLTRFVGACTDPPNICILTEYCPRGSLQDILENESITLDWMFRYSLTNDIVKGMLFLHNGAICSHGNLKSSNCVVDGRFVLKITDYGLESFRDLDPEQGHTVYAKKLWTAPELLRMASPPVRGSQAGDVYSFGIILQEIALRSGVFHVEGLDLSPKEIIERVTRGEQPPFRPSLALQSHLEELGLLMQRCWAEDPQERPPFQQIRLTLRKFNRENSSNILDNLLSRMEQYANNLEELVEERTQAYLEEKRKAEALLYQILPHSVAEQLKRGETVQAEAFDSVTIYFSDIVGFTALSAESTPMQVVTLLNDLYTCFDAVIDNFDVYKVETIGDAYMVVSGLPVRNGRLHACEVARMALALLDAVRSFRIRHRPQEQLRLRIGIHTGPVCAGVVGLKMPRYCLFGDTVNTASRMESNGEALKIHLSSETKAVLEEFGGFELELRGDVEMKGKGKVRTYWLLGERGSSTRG

Experiment [7] concerns the target Atrial natriuretic peptide receptor 2 (Homo sapiens) (UniProt P20594). Put plainly: Natriuretic polypeptide receptor (hNpr2) antagonism - Pilot subtype selectivity assay (AID 1347050; calls by dose curve; also: potency is read from the fitted curve at half-maximal effect). An outline of the steps:
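Luminescence from a genetically encoded cGMP luciferase biosensor in hNpr2-expressing HEK293 cells is read before and 20 min after adding 1 nM hNppC. Test compounds, in interplate 1:5 titrations, are added 30-50 min ahead of the agonist.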

Experiment [8] addresses T1, Tyrosine-protein phosphatase non-receptor type substrate 1 (Homo sapiens) + Leukocyte surface antigen CD47 (Homo sapiens). Put plainly: CD47-SIRPalpha protein protein interaction - HTRF assay qHTS validation (AID 1347058; active = well fitted curve in the direction sought with a large enough effect in the signal ratio, not every such curve was filed as active; the % refers to the signal ratio; also: series mostly up to about 38 µM). The method in brief: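 Soluble extracellular domains (6His-CD47, Avi-tag-biotinylated SIRPalpha) in PBS pH 7.4 with 0.05% IGEPAL CA-630. Compounds were preincubated 30 min at RT with CD47 and anti-His-Eu, then SIRPalpha and SAV-XL665 were added. TR-FRET 665/615 ratio.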

Sequence of Atrial natriuretic peptide receptor 2 (Homo sapiens) (P20594 whole entry, looked up): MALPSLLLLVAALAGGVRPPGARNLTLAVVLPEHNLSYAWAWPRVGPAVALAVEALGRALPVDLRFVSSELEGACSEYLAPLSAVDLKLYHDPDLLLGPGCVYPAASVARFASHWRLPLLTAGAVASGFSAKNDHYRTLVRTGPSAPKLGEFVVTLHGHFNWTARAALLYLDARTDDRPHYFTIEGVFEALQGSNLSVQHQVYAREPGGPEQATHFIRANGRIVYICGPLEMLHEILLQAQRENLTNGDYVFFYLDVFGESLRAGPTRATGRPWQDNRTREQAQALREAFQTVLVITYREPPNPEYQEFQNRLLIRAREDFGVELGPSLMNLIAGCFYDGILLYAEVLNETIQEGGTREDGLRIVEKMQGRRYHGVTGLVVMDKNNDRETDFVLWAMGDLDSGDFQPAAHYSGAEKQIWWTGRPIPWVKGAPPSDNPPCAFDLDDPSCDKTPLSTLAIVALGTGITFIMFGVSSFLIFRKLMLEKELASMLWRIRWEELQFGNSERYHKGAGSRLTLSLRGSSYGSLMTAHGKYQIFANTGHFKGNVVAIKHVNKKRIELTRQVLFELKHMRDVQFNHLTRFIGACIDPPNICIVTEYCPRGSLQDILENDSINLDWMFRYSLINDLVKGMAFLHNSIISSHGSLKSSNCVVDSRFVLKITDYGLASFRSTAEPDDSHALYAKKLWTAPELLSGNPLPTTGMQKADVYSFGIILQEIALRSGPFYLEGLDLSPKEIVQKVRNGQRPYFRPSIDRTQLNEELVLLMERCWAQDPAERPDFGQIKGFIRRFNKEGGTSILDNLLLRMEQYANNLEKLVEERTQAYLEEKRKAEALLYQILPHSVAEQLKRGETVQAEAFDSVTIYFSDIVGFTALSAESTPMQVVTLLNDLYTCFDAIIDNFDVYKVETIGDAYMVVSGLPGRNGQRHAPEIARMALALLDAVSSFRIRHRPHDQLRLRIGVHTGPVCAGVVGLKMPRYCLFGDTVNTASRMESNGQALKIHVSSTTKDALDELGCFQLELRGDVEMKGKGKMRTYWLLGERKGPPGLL

Regarding `Oc1cc(O)cc(/C=C/c2ccc(O)c(O)c2)c1`, the Potency in experiment [1] is 11.7 µM (active). The Potency result in experiment [2], in experiment [3] and in experiment [4] was “inactive” in each case.

Turning to `O=C1/C(=C/c2ccsc2)CC/C1=C\c1cccs1`, the Potency in experiment [1] was 1.47 µM (active). Besides, the Potency result in experiment [2], in experiment [3], in experiment [5] and in experiment [4] was “inactive” each time.

On to `COc1cc2c(CCNC(C)=O)c[nH]c2cc1Cl`, for which the Potency entry in experiment [6], in experiment [7], in experiment [2], in experiment [3], in experiment [5] and in experiment [4] was “inactive” each time. For the same molecule, the outcome in experiment [8] was inactive.

Regarding `Cc1ccc(C(=O)O[C@H](C(=O)O)[C@@H](OC(=O)c2ccc(C)cc2)C(=O)O)cc1` (tested in a mixture with another compound), the Potency entry in experiment [1], in experiment [7] and in experiment [4] was “inactive” throughout.

On to `N#C/C(=C\c1ccc(O)c(O)c1)C(=O)NCc1ccccc1`, for which the Potency result in experiment [6] and in experiment [7] was “inactive” each time.

Take `Cn1cc(C2=C(c3ccc(Cl)cc3Cl)C(=O)NC2=O)c2ccccc21`: the Potency result in experiment [6], in experiment [7], in experiment [2], in experiment [3], in experiment [5] and in experiment [4] was “inactive” throughout. For the same molecule, in experiment [8], the outcome was inactive.

`Cc1cc(NC(=O)Nc2ccc3c(ccn3C)c2)sn1`: the Potency result in experiment [6], in experiment [7], in experiment [2], in experiment [3], in experiment [5] and in experiment [4] was “inactive” in each case. Further, the result in experiment [8] was inactive.

Turning to `COC(=O)c1c(C)[nH]c(C)c1C(=O)c1ccccc1Cc1ccccc1`, the Potency result in experiment [6], in experiment [7], in experiment [2], in experiment [3], in experiment [5] and in experiment [4] was “inactive” in each case. For the same molecule, the result in experiment [8] was inactive.

Consider `Cc1ccccc1CNc1ncnc2c1ncn2C1OC(CO)C(O)C1O` (configuration not stated), for which the Potency result in experiment [1], in experiment [7] and in experiment [4] was “inactive” each time.

Regarding `Brc1c(Br)c(Br)c2n[nH]nc2c1Br`, the Potency entry in experiment [6], in experiment [7], in experiment [2], in experiment [3], in experiment [5] and in experiment [4] was “inactive” in each case. Moreover, in experiment [8], the result was inactive.

For the molecule `O=C(/C=C/c1ccc(O)c(O)c1)OCCc1ccccc1`, the Potency entry in experiment [6], in experiment [7], in experiment [2], in experiment [3], in experiment [5] and in experiment [4] was “inactive” each time. Further, the result in experiment [8] was inactive.

`CC(C)(C)c1ccc(S(=O)(=O)/C=C/C#N)cc1`: the Potency in experiment [1] was 6.56 µM (active); in experiment [7], 7.36 µM (active). Also, the Potency entry in experiment [3], in experiment [5] and in experiment [4] was “inactive” each time. Further, the result in experiment [8] was inactive.

Take `NCC1OC(O[C@H]2[C@H](O)[C@@H](OC3C(O)C(N)CC(N)C3OC3OC(CO)C(O)C(O)C3N)O[C@@H]2CO)C(N)C(O)C1O` (some centres not stated): the Potency result in experiment [1], in experiment [7], in experiment [2], in experiment [3], in experiment [5] and in experiment [4] was “inactive” in each case. For the same molecule, the result in experiment [8] was inactive.

On to `Cc1cc(NC2CCCCC2)nc(-n2nc(C)cc2C)n1`, for which the Potency result in experiment [6], in experiment [7], in experiment [2], in experiment [3], in experiment [5] and in experiment [4] was “inactive” in each case. For the same molecule, in experiment [8], the result was inactive.

Take `CCOC(=O)N1CCN(/[N+]([O-])=N/Oc2ccc([N+](=O)[O-])cc2[N+](=O)[O-])CC1`: the Potency in experiment [1] was 5.21 µM (active); in experiment [7], 10.4 µM (active). Besides, the Potency entry in experiment [2], in experiment [3], in experiment [5] and in experiment [4] was “inactive” in each case.

For the molecule `CC(C)NC[C@H](O)COc1cccc2[nH]ccc12`, the Potency result in experiment [6], in experiment [7], in experiment [2], in experiment [3], in experiment [5] and in experiment [4] was “inactive” in each case. The outcome in experiment [8] was inactive.

As for `NCCCCC(=O)O`, the Potency entry in experiment [6], in experiment [7], in experiment [2] and in experiment [4] was “inactive” throughout.

On to `O=P(O)(O)C(Cl)(Cl)P(=O)(O)O`, for which the Potency result in experiment [6], in experiment [7], in experiment [2], in experiment [3], in experiment [5] and in experiment [4] was “inactive” in each case. Also, the result in experiment [8] was inactive.

For `N.N.N.N.N.N.N.N.N.N.N.N.N.N.O.O.[Ru+4].[Ru+5].[Ru+5]`, the Potency result in experiment [6], in experiment [7], in experiment [2] and in experiment [4] was “inactive” each time.

With `CC(C)NC[C@@H](O)c1ccc(O)c(O)c1`, the Potency result in experiment [6], in experiment [7], in experiment [2], in experiment [3], in experiment [5] and in experiment [4] was “inactive” throughout.

For `CN1CCc2ccccc2Cc2[nH]c3ccccc3c2CC1`, the Potency entry in experiment [6], in experiment [7], in experiment [2], in experiment [3], in experiment [5] and in experiment [4] was “inactive” each time.

With `O=S(=O)(c1cccc2c(I)cccc12)N1CCCNCC1`, the Potency entry in experiment [6], in experiment [2], in experiment [3] and in experiment [5] was “inactive” in each case.

For `C=C[C@H]1CN2CC[C@@H]1C[C@@H]2[C@@H](O)c1ccnc2ccc(OC)cc12`, the Potency result in experiment [6], in experiment [7], in experiment [2] and in experiment [4] was “inactive” each time.

`Oc1ccccc1O`: the Potency entry in experiment [6], in experiment [7], in experiment [2] and in experiment [4] was “inactive” each time.

Turning to `CCCCCCCCCCCCCCCCCCNC(=O)OCC(COP(=O)([O-])OCC[n+]1ccsc1)OC` (configuration not stated), the Potency entry in experiment [6], in experiment [7] and in experiment [4] was “inactive” each time.

Take `OCC1O[C@H](O)C(Cl)C(O)C1O` (some centres not stated): the Potency entry in experiment [6], in experiment [7], in experiment [2], in experiment [3], in experiment [5] and in experiment [4] was “inactive” in each case.

Regarding `CCCN(CC1CC1)c1nc(C)nc(Nc2c(Cl)cc(Cl)cc2Cl)c1Cl`, the Potency entry in experiment [6], in experiment [7], in experiment [2], in experiment [3], in experiment [5] and in experiment [4] was “inactive” throughout. Also, in experiment [8], the outcome was inactive.

Regarding `CO/S(=N\S(=O)(=O)c1ccc(Cl)cc1)c1ccc([N+](=O)[O-])cc1` (configuration not stated), the Potency result in experiment [6], in experiment [7] and in experiment [4] was “inactive” in each case.

In the case of `CCCCCCCCc1ccc(-c2ccc(C(=O)O)cc2)cc1`, the Potency result in experiment [6], in experiment [7], in experiment [2] and in experiment [4] was “inactive” each time.

As to `Cn1c(=O)c2[nH]c(-c3ccccc3)nc2n(C)c1=O`, the Potency result in experiment [6], in experiment [7], in experiment [2] and in experiment [4] was “inactive” in each case.

Consider `CSc1ccccc1N1CCN(CCCCCC(=O)NC2CCCc3ccccc32)CC1` (configuration not stated), for which the Potency result in experiment [6], in experiment [7] and in experiment [4] was “inactive” in each case. Also, the outcome in experiment [8] was inactive.
